Pf growth 48h: Primary qHTS for delayed death inhibitors of the malarial parasite plastid, 48 hour incubation; Potency, µM (series often up to 28.7 µM), for the others: top-dose activity change, negative = inhibition, hits mostly inhibitors; P. falciparum luciferase growth in erythrocytes, 48 h; hit rate 5.9% among 310,000; further: potency means the concentration at half of the fitted maximal effect
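Growth was read as firefly luciferase luminescence after a 48 h, 37 C, 5% CO2 exposure of compounds to reporter-bearing P. falciparum cultures (0.1% parasitemia, 2% hematocrit final) in Albumax-supplemented RPMI 1640.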
Lassa entry inh: qHTS for Inhibitors of binding or entry into cells for Lassa Virus; AID 540256, 2011; Potency, µM (series often up to 37.9 µM), for inactives: top-dose activity change, negative = inhibition, most hits filed as inhibitors; Lassa virus pseudotype entry inhibition, cell reporter; hit rate 1.2% among 300,000; calls by dose curve; tested in HEK293 cells; further: potency means the concentration at half of the fitted maximal effect; nearly all actives have a fitted effect of over 50% in size
Pf growth 96h: Primary qHTS for delayed death inhibitors of the malarial parasite plastid, 96 hour incubation; Potency, µM (highest dose often 28.7 µM), for the others: at the top dose activity change, negative = inhibition, hits mostly inhibitors; hit rate 6.9% among 320,000; P. falciparum luciferase reporter growth, 96 h; further: potency means the concentration at half of the fitted maximal effect
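Cell-based qHTS: luciferase-tagged P. falciparum in erythrocytes (2% hematocrit, 0.05% parasitemia final) incubated with compounds for 96 hours, 37 C, 5% CO2; luciferase detection reagent then added and luminescence measured.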
HCV inh: qHTS Assay for Inhibitors of Hepatitis C Virus (HCV); Huh7.5.1 HCVcc-Cre infection, luciferase reporter, 44 h; Potency, µM (titrated, usually from 41.8 µM), for inactives: at the highest dose activity change, negative = inhibition, usual class: inhibitors; hit rate 3.4% among 340,000; AID 651820, 2012; further: potency means the concentration at half of the fitted maximal effect
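1,000 cells/well; 4 h culture; + compound; + HCVcc-Cre (~0.5 moi); 44 h; luciferase substrate, RT 15 min; read 15 sec.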
HCMV inh: qHTS Assay for inhibitors of the human cytomegalovirus (HCMV); HFF cells, HCMV-luciferase reporter, 72 h; stronger effect = lower value; activity change, negative = inhibition, % at 57.5 µM; hit rate 4.5% among 410,000; in the data active means activity change below about -60%; inconclusive means no clear call, values can overlap the other calls; inactive means above about -39%
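Compounds were evaluated in HFFs infected with an HCMV luciferase reporter virus (MOI 1 PFU/cell). Luciferase in lysates collected 72 h post infection served as the replication measure.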
Marburg entry inh: qHTS for inhibitors of binding or entry into cells for Marburg Virus | Marburg virus pseudotyped entry inhibition, cell reporter | Potency, µM (highest dose often 37.8 µM), for inactives: at the top dose activity change, negative = inhibition, actives largely listed as inhibitors | hit rate 1.8% among 300,000 | AID 540276, 2011; calls by dose curve; tested in HEK293 cells; further: potency means the concentration at half of the fitted maximal effect
Starred values were filed as active, the others as inactive; u = inconclusive; x = no result given; ! = a repeat was not active; [ ] = another dose, or the depositor's remark. Shown are actives, neighbours in structure and some others; about 14% of the full set was active somewhere. Unless noted, the call rests on the fitted dose curve; in most records, active means well fitted inhibition curve with a large enough effect; inconclusive means small, poorly fitted or top-dose-only effect, or another doubt; inactive means no such curve, though single readings can be large or run the other way. On the % scale 0 is the no-effect control and ±100 the full control effect.

SMILES	Pf growth 48h	Lassa entry inh	Pf growth 96h	HCV inh	HCMV inh	Marburg entry inh
COc1ccc(CCNC(=O)CSc2cn(CCNC(=O)c3ccc(OC)c(OC)c3)c3ccccc23)cc1OC	x	-23%[46.1 µM]	x	x	-18	u
Cc1cc(Br)ccc1NC(=O)CN1C(=O)C2CC=CCC2C1=O (configuration not stated)	u	x	u	10%	-11	x
O=C(c1cc2ccccc2o1)N1CCN(c2ccccn2)CC1	4.7µM*	2%[46.1 µM]	13µM*	2%	15	25%[46.1 µM]
CC(=O)OC[C@H]1O[C@H](C/C=N/OCC[C@@H]2C=C[C@H](OC(C)=O)[C@@H](COC(C)=O)O2)C=C[C@@H]1OC(C)=O	x	x	x	x	x	10%[14.2 µM]
CNC(=O)c1ccc(-c2cc3onc(-c4ccccc4)c3c(=O)n2C)cc1	x	x	x	u	-3	x
COc1ccc(-c2ocnc2C(=O)Nc2ccc(N3CCOCC3)cc2N2CCOCC2)cc1OC	8.3µM*	x	38%	u	43	23%[46.1 µM]
Cn1c(CNc2ccccc2O)nc2ccccc21	x	x	9.3µM*	1%	1	x
O=S1(=O)CCOC[C@H](c2ccccc2)N1Cc1cccc(Cl)c1	16%	x	38%	-3%	-80*	x
CC(C)C1CC(CCNCc2ccc3c(c2)OCO3)(c2ccccc2)CCO1 (configuration not stated)	u	u	u	-16%	-29	10µM*
Cn1c(=O)c2c(-c3ccccc3)n3c(c2n(C)c1=O)C(c1ccccc1[N+](=O)[O-])Nc1ccccc1-3 (configuration not stated)	x	-12%[46.1 µM]	x	x	-20	6%[46.1 µM]
COc1ccc(Nc2nc(-c3cccc(Cl)c3)c3c(n2)-c2ccccc2OC3)cc1	x	4%[46.1 µM]	x	x	-25	u
COc1ccc(OC)c(CCNC(=O)C(C)n2c(C)c3cnn(-c4ccccc4)c(=O)c3c2C)c1 (configuration not stated)	x	1%[46.1 µM]	x	x	-1	-43%[46.1 µM]
Cc1cc(C)c(C(=O)/C=C/c2ccc(C(C)C)cc2)c(=O)[nH]1	u	u	u	-10%	-103*	u
COc1ccc(/C=C2\CCC(C3CCCC3)C2=O)cc1Cn1cccn1 (configuration not stated)	-25%	-10%	2%	u	-32	u
CC1CN(C)CCC1OC(=O)c1ccccc1 (configuration not stated)	10%	x	2.1µM*	-3%	-16	x
[O-][n+]1cccc2c(Br)cc(Br)c(O)c21	12%	12%[46.1 µM]	0%	-2%	-84*	11%[46.1 µM]
CCN(CC)c1ccc(/C=N/NC(=O)c2cccc(S(=O)(=O)Nc3ccccc3OC)c2)c(O)c1	9.3µM*	0.32µM*	12µM*	10µM*	-103*	5.6µM*
Brc1cnc(N2CCCC2)nc1N1CCOCC1	4%	0%	-16%	22µM*	34	-17%
Cc1ccccc1-n1nc(C)c2cc(C(=O)N3CCN(S(=O)(=O)c4ccc(F)cc4)CC3)sc21	4.7µM*	u	x	u	-22	21µM*!
O=C(COc1ccccc1Cl)Nc1ccc(OCc2cc(=O)n3ccsc3n2)cc1	x	-18%[46.1 µM]	x	x	6	16%[46.1 µM]
CCOC(=O)c1c(-c2ccc(C)s2)csc1N	-28%	x	u	-12%	u	x
O=C(O)[C@H]1CCCN1C(=O)c1ccccc1N1C(=O)[C@@H]2Cc3c([nH]c4ccccc34)C(c3cccc(Cl)c3)N2C1=O (some centres not stated)	u	x	u	-2%	-6	x
CCc1cc(C(=O)NNC(=O)CCN2CCN(c3ccccc3)CC2)sc1C	5%	x	29%	-9%	-21	x
CCOc1ccc(N(CC(=O)Nc2ccc(F)c(F)c2)S(=O)(=O)c2c(C)noc2C)cc1	-25%	6%	0%	0%	-63*	-6%
CC(Nc1oc(-c2ccc(COc3ccc(Cl)cc3)o2)nc1C#N)c1ccccc1 (configuration not stated)	x	-25%[46.1 µM]	x	x	-74*	-14%[46.1 µM]
CN1CCc2nc(SCC(=O)Nc3ccc(Cl)cc3)c(C#N)cc2C1	x	19%	x	u	-33	u

Bioassay records: PubChem BioAssay, National Center for Advancing Translational Sciences (NCATS)
